Assay results: PubChem BioAssay AID743126 (The Scripps Research Institute Molecular Screening Center, 2013)
Screen size: about 370,000 compounds; about 2,100 (0.57%) were called active. The list comes from a sample in which actives are over-represented; it also holds similar structures and randomly drawn compounds. Values without a mark were called inactive.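 How the source made its calls: active means inhibition above mean plus 3 SD of compounds lying within the high and low control bounds (cut at about 19% in these data); inactive means the rest.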

biological target: Group 3 secretory phospholipase A2 (Homo sapiens) (UniProt Q9NZ20); assay: HGIII-sPLA2 enzyme inhibition – biochemical, QFRET, BODIPY PC-A2 liposome substrate, primary screen (AID 743126); settings: QFRET BODIPY PC-A2 liposome hydrolysis, fluorescence; at 12.2 µM; active compounds read high;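 further: 0% = median of test compound wells and 100% = no enzyme DMSO wells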
Sequence (Q9NZ20 whole entry, looked up): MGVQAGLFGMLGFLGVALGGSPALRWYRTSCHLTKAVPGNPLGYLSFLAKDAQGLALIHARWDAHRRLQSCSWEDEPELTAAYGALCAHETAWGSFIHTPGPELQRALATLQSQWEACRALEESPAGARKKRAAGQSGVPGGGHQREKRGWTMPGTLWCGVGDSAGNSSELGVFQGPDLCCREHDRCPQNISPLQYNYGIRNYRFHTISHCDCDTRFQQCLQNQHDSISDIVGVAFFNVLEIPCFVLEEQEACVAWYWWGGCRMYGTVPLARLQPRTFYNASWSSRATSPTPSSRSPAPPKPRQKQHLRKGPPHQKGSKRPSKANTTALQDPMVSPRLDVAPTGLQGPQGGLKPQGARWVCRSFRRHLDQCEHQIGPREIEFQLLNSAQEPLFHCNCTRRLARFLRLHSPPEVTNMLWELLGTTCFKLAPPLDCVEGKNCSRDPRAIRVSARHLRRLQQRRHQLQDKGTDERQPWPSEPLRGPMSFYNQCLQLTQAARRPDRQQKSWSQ

Compound	inhibition
C=CCN1C(=O)[C@@H](CC(=O)NCCCOCCCC)[C@]2(C(=O)OCC)CCCCC/C=C/12	-8.97%
N=C(N)SCc1cccc2ccccc12	35.3% (active)
O=C(NCCCNC(=O)NC1CCCCC1)NC1CCCCC1	6.47%
Cc1ccc(C(=O)NC23CC4CC(CC(C4)C2)C3)c(Cl)c1	15.2%
O=C(Nc1ccc(CSc2ccccc2)cc1)c1ccc(CN2CCOCC2)cc1	-16.7%
CCC(=O)OCCCN1C(=O)CCC12CCC(c1ccccc1)CC2 (stereo unspecified)	-0.68%
O=C(CSc1ccccc1F)NC1CCS(=O)(=O)C1 (stereo unspecified)	1.4%
CC(C)CNS(=O)(=O)CC1NCCc2ccccc21 (stereo unspecified)	3.21%
COc1ccccc1OCCn1c(SCC(N)=O)nc2ccccc21	22.2% (active)
NC(c1csc(NC(=O)Nc2ccccc2Oc2ccccc2)n1)c1ccccc1Cl (stereo unspecified)	24.4% (active)
CCCCn1c(N)c(N(CCOC)C(=O)c2sc3ccccc3c2Cl)c(=O)[nH]c1=O	5.32%
CC(C)(C)NC(=O)Cn1c(SCC(=O)Nc2nccs2)nc2ccccc21	3.98%
CC(C)c1cc(C(=O)N/N=C/c2ccoc2)c(O)c(C(C)C)c1	22.1% (active)
COc1ccccc1C(=O)NC1CCCCN(C(C)C)C1=O (stereo unspecified)	12.1%
C=CCN1C(=O)[C@@H](CC(=O)N2CCN(C(=O)OCC)CC2)[C@]2(C(=O)OCC)CCCCC/C=C/12	3.8%
CCCCNC(=O)c1ccc(-n2c(=S)[nH]c3ccccc3c2=O)cc1	4.64%
Brc1ccc(C2CC(c3ccccc3)=Nc3ccccc3N2)cc1 (stereo unspecified)	-5.39%
CCC(c1ccc(NC(=O)OC(C)(C)C)cc1)c1cc(OC)cc(OC)c1 (stereo unspecified)	-18.5%
CC(=O)NN1C(=O)c2ccccc2NC1c1ccccc1 (stereo unspecified)	4.64%
Cc1ccccc1-n1c(SCC(=O)Nc2cccc3ccccc23)nc(O)cc1=O	-4.85%
C=CCN1C(=O)[C@H](CC(=O)N2CCN(C(=O)OCC)CC2)[C@@]2(C(=O)OCC)CCCC=C12	-3.08%
O=C(CCl)NC1CCCCN(Cc2cccc(C(F)(F)F)c2)C1=O (stereo unspecified)	7.99%

Compound	inhibition
O=C1CC[C@@H](COc2ccc3[nH]cc(-c4ccccc4)c3c2-c2ccccc2)N1	-47.7%
CN(C)S(=O)(=O)c1cccc(NC(=S)N/N=C/C(=O)c2ccccc2)c1	24% (active)
Cc1cc(-c2n[nH]c(=S)n2-c2ccc(C)c(C)c2)no1	20.5% (active)
O=C(CSc1nc2ccccc2s1)N=Nc1c(O)[nH]c2ccccc12	-40.6%
FC(F)(F)c1cccc(Cn2ccc3ccc(-c4ccc5ccn(Cc6ccccc6)c5c4)cc32)c1	-7.36%
COc1cccc(NC(=O)CCNS(=O)(=O)c2ccc3c(c2)oc(=O)n3C)c1	5.16%
Cc1cccc(N2CCN(c3ccc(NC(=O)/C=C\C(=O)O)cc3)CC2)c1	20.7% (active)
Cc1cccc(N2CCN(C(=O)c3ccccc3NC(=O)C3CCCCC3C(=O)O)CC2)c1 (stereo unspecified)	7.57%
CCOC(=O)C1(Cc2cccc(OC)c2)CCN(C(C)COC)CC1 (stereo unspecified)	-1.08%
CCOC(=O)C(=O)N(Cc1ccccc1)c1ccccc1C(=O)Nc1cc(OC)ccc1OC	-2.65%
Cc1c(Cl)cccc1NC(=S)NCC(O)c1ccccc1 (stereo unspecified)	8.54%
COc1ccc(Cn2ccc3ccc(-c4ccc5ccn(Cc6ccccc6C)c5c4)cc32)cc1	3.9%
O=C(Nc1cc(Cl)cc(Cl)c1)OCCN1CCCC12CCC(c1ccccc1)CC2 (stereo unspecified)	-8.41%
Cc1ccccc1CN1CCCCC(NC(=O)c2cccc(C#N)c2)C1=O (stereo unspecified)	14%
CN(C(N)=NC(=O)/C=C/c1ccccc1)C(C#Cc1ccccc1)Cc1ccccc1 (stereo unspecified)	2.67%
O=[N+]([O-])c1cc(Cl)cc(/C=N/NC(=S)Nc2cc(S(=O)(=O)N3CCOCC3)ccc2Cl)c1O	16.3%
CC(C)(C)NC(=O)C(c1cccnc1)N(C(=O)c1cnco1)c1ccc(C(C)(C)C)cc1 (stereo unspecified)	-5.08%
CN(C)c1ccc(NC(=O)NC2CCCCN(Cc3ccc(Cl)cc3)C2=O)cc1 (stereo unspecified)	20.4% (active)
O=C(NNc1ccccn1)c1ccc(Cl)nc1	21.1% (active)
CCN(CC)C(=O)CC[C@@H]1CC[C@]2(CCCN(S(=O)(=O)C3CCCCC3)C2)O1	11.9%
Cc1ccc(-n2c(SCC(=O)Nc3ccc(S(=O)(=O)Nc4nccs4)cc3)nnc2-c2cccnc2)cc1	-21.7%
CCOc1ccc2[nH]c(=S)sc2c1	23.5% (active)

Compound	inhibition
S=C(Nc1ccc(Br)cc1Cl)NC1CCN(Cc2ccccc2)CC1	0.32%
C=CC[n+]1c(-c2ccc(C)cc2)csc1NNC(=O)Nc1ccccc1	2.33%
O=[N+]([O-])c1cc([N+](=O)[O-])c2cccnc2c1O	2.18%
O=C(NC1CCC1)c1ccc(C#Cc2cccc(F)c2)c[n+]1[O-]	-4.97%
Nc1[nH]c(C(=O)c2ccc(Br)cc2)c(-c2ccc3c(c2)OCO3)c1C(=O)NCCc1c[nH]c2ccccc12	-43.9%
CC(C)(C)OC(=O)NCCc1ccccc1/C=C/S(=O)(=O)NCc1ccc(F)cc1	-1.5%
CC(C)(C)CC(=O)Nc1nc(C(N)Cc2ccc(C(F)(F)F)cc2)cs1 (stereo unspecified)	6.39%
O=S(=O)(NC(=S)Nc1ccccc1)c1ccc(F)cc1	-1.06%
Cc1ccc(NC(=O)Nc2cc(C)nn2-c2ccccc2)cc1	3.2%
CCc1ccc(NC2Nc3cc(C)nn3S2)cc1 (stereo unspecified)	23.9% (active)
CCS(=O)(=O)N1Cc2ccccc2CC1C(=O)Nc1ccc(OC)cc1OC (stereo unspecified)	-0.28%
CCOC(=O)C1(Cc2cccc(OC)c2)CCCN(C(=O)CCSC)C1 (stereo unspecified)	19.5% (active)
CC(C)OC(=O)CC(=O)CC(O)c1cccc([N+](=O)[O-])c1 (stereo unspecified)	-28%
C/C(=N\NS(=O)(=O)c1cccc([N+](=O)[O-])c1)c1cc2ccccc2o1	3.51%
COc1cc(NS(=O)(=O)c2ccc3ccccc3c2)c2ncccc2c1	23.8% (active)
CCCCN1CCN(C(=O)c2ccc3c(c2)NC(=O)C(C)(C)O3)CC1	5.11%
CC(NCc1ccco1)C(=O)N1CCCCC1 (stereo unspecified)	3.8%
O=c1cnnc(Nc2ccccc2)[nH]1	6.17%
CC(C)(C)c1cc2cccnc2n1Cc1ccccc1	8.03%
CN(C)[C@H]1CCN(c2cccc3c2S(=O)(=O)N2CC[C@H](C2)O3)C1	-0.04%
O=C(NNC(=S)NC1CC2CCC1C2)c1ccc(Cl)cc1 (stereo unspecified)	19.4% (active)
COc1cccc(Cn2cc(COC(=O)Nc3ccc(F)cc3)nn2)c1	-7.76%

Compound	inhibition
COC(=O)[C@]1(C#N)CC(=O)N(CC2CCCCC2)[C@@H]1c1ccccc1	4.27%
CC(C)N1CCCCC(NC(=O)C(C)(C)C)C1=O (stereo unspecified)	-4.58%
O=S(=O)(c1ccccc1)N1CCC(c2nc3ccccc3o2)CC1	-1.51%
CCc1ccccc1NC(=O)CSc1nnc(-c2cccs2)o1	0.47%
Cc1ccc(C)c(S(=O)(=O)Nc2cc(C)on2)c1	6.47%
Cc1cc(=O)[nH]c(SCC(=O)Nc2ccc(Cl)cc2C)n1	1.76%
CCC(NC(=O)C1C2C=CC3(CN(Cc4ccccc4)C(=O)C13)O2)c1ccccc1 (stereo unspecified)	-3.46%
Cc1ccc(Cn2cc(COC(=O)N(C)Cc3ccccc3)nn2)cc1	-5.61%
Cc1cccc(C(=O)NC(=S)N(C)C2CCCCC2)c1	7.08%
CN(CC(=O)Nc1ccc(OC(F)(F)F)cc1)C(=O)C1CCC1	14.1%
Cc1nn(C)cc1C(=O)NNC(=S)Nc1ccc(Cl)cc1	7.95%
O=C(N/N=C1\CCSC1)c1cc(Cl)ccc1O	13.2%
O=C(CSc1nnc(SCc2ccc(Cl)cc2)s1)N/N=C/c1ccccc1Cl	-4.99%
CC(C)c1cc(N=O)cc(C(C)C)c1O	-42.9%
C=CCn1c(-c2ccc3[nH]c(C)c(C)c3c2)n[nH]c1=S	-0.35%
Clc1ccc(-n2c(COc3ccccc3)nnc2SCc2nc3ccccc3[nH]2)cc1	-11.3%
NC(=O)C1(Nc2ccc(-c3ccccc3)cc2)CCCC1	0.79%
O=C(NC1CCCCN(Cc2cccc(C(F)(F)F)c2)C1=O)c1ccccc1I (stereo unspecified)	-1.99%
Nc1[nH]c(C(=O)c2ccccc2)c(-c2ccc(Br)cc2)c1C(=O)NC1CC1	25.4% (active)
COC(=O)[C@H](C(C)C)N1CCc2nnn(Cc3ccc(C)cc3)c2-c2ccccc2S1(=O)=O	-9.33%
